# Publication PMC7862700, “An all-to-all approach to the identification of sequence-specific readers for epigenetic DNA modifications on cytosine”
# Legend:
# Assay in all cases: DAPPL (digital affinity profiling via proximity ligation, sequencing); 10 mM Tris-HCl pH 7.5, 50 mM NaCl, 1 mM DTT, 4% glycerol, room temperature, 30 min; GST-TFs on glutathione beads, 16-mer random dsDNA library, 0.1% formaldehyde crosslink after washing; high values mean tight binding
# FLI1 = biological target: T1, FLI1 (Homo sapiens, UniProt Q01543 1-452); conditions: protein: recombinant; tags: N-terminal GST; dsDNA, one strand shown
# T1 sequence: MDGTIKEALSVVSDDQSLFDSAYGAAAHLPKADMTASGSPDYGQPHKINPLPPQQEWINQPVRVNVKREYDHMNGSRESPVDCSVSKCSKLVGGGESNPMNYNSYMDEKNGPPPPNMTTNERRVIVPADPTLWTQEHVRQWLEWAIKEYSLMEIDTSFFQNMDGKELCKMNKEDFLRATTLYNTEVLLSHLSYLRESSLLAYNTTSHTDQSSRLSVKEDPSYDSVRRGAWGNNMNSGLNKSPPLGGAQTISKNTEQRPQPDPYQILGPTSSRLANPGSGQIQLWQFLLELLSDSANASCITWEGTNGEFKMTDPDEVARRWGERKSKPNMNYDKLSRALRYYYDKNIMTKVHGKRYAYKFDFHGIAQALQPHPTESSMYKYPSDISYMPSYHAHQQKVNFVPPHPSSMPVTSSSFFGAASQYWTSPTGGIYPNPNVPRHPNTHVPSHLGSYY
# Procedure, shortened: (§1)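 Beads coated with glutathione captured GST-fused human transcription factors that had been expressed in yeast, and the factors were then given DNA barcodes and pooled with a tag-only sample. The pools were incubated with 200 nmole of a random double-stranded 16-mer DNA library in Tris/NaCl/DTT/glycerol buffer for 30 min at room temperature, washed, crosslinked with 0.1% formaldehyde and proximity-ligated with BsaI/T4 ligase at 37 °C for 1 h. PCR amplification and Illumina NextSeq500 sequencing came last. Binding signal is each hexamer's read frequency for a factor divided by its frequency for the tag-only sample.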
# ELK1 = biological target: T2, ELK1 (Homo sapiens, UniProt P19419 1-428); conditions: protein: recombinant; tags: N-terminal GST; dsDNA, one strand shown
# T2 sequence: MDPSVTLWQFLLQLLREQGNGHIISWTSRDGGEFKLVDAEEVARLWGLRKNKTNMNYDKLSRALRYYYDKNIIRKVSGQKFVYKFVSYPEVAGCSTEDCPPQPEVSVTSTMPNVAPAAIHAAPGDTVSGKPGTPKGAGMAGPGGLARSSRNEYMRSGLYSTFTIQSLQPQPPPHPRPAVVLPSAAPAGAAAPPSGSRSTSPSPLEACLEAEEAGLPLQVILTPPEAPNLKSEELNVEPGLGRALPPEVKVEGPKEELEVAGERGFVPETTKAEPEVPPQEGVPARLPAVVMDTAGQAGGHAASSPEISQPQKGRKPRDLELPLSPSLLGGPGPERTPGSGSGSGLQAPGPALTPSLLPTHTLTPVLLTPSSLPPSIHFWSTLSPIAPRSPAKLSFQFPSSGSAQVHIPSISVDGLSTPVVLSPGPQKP
# Procedure, shortened: as §1
# GABPA = biological target: T3, GABPA (Homo sapiens, UniProt Q06546 1-454); conditions: protein: recombinant; tags: N-terminal GST; dsDNA, one strand shown
# T3 sequence: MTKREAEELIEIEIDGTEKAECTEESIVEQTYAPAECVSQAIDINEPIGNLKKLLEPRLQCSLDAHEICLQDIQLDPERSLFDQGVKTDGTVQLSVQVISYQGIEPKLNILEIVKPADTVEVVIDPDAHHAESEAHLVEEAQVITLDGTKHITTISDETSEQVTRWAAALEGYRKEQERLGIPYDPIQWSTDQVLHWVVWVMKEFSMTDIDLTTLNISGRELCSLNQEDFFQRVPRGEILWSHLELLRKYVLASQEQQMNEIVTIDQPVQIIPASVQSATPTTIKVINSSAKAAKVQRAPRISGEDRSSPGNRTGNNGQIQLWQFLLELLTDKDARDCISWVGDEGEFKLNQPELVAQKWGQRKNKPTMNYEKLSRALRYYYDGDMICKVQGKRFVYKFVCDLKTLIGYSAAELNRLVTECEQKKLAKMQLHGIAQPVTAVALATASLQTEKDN
# Procedure, shortened: as §1
# ERG = biological target: T4, ERG (Homo sapiens, UniProt P11308 1-479); conditions: protein: recombinant; tags: N-terminal GST; dsDNA, one strand shown
# T4 sequence: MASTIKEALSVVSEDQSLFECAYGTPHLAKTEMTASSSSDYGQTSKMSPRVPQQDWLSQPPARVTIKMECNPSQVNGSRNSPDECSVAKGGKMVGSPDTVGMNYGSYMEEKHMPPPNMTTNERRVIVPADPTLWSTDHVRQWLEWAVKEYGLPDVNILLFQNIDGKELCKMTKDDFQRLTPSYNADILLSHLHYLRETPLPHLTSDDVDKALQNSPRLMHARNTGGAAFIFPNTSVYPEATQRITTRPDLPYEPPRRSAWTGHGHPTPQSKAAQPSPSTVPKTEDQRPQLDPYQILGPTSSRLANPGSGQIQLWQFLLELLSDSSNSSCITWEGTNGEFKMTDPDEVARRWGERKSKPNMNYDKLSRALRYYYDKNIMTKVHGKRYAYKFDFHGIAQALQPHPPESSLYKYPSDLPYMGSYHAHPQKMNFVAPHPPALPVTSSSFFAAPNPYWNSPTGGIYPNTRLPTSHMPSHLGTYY
# Procedure, shortened: as §1
# ELF1 = ELF1 (Homo sapiens, UniProt P32519 1-619); conditions: protein: recombinant; tags: N-terminal GST; dsDNA, one strand shown
# Procedure, shortened: as §1
# EHF = biological target: T5, EHF (Homo sapiens, UniProt Q9NZC4 1-300); conditions: protein: recombinant; tags: N-terminal GST; dsDNA, one strand shown
# T5 sequence: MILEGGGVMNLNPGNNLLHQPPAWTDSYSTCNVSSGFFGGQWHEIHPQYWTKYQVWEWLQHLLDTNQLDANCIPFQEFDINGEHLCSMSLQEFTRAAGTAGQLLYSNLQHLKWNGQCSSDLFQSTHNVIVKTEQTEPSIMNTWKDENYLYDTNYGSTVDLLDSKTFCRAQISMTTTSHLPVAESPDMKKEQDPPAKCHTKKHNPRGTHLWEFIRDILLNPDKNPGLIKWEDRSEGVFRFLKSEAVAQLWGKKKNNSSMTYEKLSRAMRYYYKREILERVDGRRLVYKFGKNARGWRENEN
# Procedure, shortened: as §1
# SPI1 = SPI1 (Homo sapiens, UniProt P17947 1-270); conditions: protein: recombinant; tags: N-terminal GST; dsDNA, one strand shown
# Procedure, shortened: as §1
# SPIB = SPIB (Homo sapiens, UniProt Q01892 1-262); conditions: protein: recombinant; tags: N-terminal GST; dsDNA, one strand shown
# Procedure, shortened: as §1
# ELK3 = biological target: T6, ELK3 (Homo sapiens, UniProt P41970 1-407); conditions: protein: recombinant; tags: N-terminal GST; dsDNA, one strand shown
# T6 sequence: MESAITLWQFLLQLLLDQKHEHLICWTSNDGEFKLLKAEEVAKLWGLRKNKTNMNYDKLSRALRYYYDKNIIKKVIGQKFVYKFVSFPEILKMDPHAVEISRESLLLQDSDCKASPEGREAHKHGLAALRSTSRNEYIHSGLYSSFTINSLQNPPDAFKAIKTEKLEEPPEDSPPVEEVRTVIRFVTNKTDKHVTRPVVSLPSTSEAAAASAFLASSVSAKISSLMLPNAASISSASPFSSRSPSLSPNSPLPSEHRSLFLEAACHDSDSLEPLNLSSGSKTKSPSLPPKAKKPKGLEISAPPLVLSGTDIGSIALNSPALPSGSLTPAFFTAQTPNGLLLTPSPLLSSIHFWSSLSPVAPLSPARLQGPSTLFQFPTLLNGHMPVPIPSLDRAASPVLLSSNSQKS
# Procedure, shortened: as §1
# FEV = biological target: T7, FEV (Homo sapiens, UniProt Q99581 1-238); conditions: protein: recombinant; tags: N-terminal GST; dsDNA, one strand shown
# T7 sequence: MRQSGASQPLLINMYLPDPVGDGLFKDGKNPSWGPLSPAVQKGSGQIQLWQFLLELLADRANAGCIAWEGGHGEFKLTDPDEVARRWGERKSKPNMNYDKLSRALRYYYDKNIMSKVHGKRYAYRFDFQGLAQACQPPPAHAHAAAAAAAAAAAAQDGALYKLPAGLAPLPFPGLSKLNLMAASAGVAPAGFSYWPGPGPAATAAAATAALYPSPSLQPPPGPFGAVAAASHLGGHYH
# Procedure, shortened: as §1
# ETV5 = ETV5 (Homo sapiens, UniProt P41161 1-510); conditions: protein: recombinant; tags: N-terminal GST; dsDNA, one strand shown
# Procedure, shortened: as §1
# HSF1 = HSF1 (Homo sapiens, UniProt Q00613 1-529); conditions: protein: recombinant; tags: N-terminal GST; chain copies: 3; dsDNA, one strand shown
# Procedure, shortened: as §1
# SPIC = biological target: T8, SPIC (Homo sapiens, UniProt Q8N5J4 1-248); conditions: protein: recombinant; tags: N-terminal GST; dsDNA, one strand shown
# T8 sequence: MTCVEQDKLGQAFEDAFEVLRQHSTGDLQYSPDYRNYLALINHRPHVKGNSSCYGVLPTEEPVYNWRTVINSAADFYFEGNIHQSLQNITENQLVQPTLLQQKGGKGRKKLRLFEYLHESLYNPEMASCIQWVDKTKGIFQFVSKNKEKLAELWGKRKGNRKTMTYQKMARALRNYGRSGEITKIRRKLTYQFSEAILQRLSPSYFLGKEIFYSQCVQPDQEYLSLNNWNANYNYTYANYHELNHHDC
# Procedure, shortened: as §1
# ELF4 = ELF4 (Homo sapiens, UniProt Q99607 1-663); conditions: protein: recombinant; tags: N-terminal GST; dsDNA, one strand shown
# Procedure, shortened: as §1
# ELK4 = biological target: T9, ELK4 (Homo sapiens, UniProt P28324-2 1-405); conditions: protein: recombinant; tags: N-terminal GST; dsDNA, one strand shown
# T9 sequence: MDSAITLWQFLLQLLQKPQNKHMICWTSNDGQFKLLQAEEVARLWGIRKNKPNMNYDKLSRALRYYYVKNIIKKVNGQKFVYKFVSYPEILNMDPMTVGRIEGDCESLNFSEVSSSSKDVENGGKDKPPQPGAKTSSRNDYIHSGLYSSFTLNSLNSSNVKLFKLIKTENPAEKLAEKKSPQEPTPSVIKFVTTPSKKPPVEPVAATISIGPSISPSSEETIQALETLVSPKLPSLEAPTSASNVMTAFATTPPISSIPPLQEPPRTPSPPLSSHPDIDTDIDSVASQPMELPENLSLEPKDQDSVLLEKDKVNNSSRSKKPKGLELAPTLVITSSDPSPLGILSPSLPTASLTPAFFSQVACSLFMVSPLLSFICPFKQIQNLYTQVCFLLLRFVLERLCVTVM
# Procedure, shortened: as §1
# ETV2 = biological target: T10, ETV2 (Homo sapiens, UniProt O00321 1-342); conditions: protein: recombinant; tags: N-terminal GST; dsDNA, one strand shown
# T10 sequence: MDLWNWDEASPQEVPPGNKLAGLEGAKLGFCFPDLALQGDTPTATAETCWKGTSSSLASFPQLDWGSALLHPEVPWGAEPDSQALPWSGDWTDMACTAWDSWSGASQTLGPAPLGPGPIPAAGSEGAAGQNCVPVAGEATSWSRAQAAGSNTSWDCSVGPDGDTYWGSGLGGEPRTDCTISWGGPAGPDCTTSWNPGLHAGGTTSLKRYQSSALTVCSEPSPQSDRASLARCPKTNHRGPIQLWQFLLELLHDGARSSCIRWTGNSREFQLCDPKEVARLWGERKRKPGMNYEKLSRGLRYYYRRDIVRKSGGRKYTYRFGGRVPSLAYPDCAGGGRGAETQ
# Procedure, shortened: as §1
# ELF3 = biological target: T11, ELF3 (Homo sapiens, UniProt P78545 1-371); conditions: protein: recombinant; tags: N-terminal GST; dsDNA, one strand shown
# T11 sequence: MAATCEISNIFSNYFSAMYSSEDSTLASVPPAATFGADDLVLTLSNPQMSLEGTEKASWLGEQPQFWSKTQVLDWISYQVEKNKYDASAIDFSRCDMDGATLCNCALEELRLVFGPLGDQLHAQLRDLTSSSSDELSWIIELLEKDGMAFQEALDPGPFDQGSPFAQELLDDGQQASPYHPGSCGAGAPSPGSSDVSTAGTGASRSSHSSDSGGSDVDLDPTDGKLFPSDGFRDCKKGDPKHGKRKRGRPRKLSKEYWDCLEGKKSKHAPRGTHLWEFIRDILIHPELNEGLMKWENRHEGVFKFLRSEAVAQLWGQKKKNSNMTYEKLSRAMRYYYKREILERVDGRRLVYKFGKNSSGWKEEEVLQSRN
# Procedure, shortened: as §1
# CRX = CRX (Homo sapiens, UniProt O43186 1-299); conditions: protein: recombinant; tags: N-terminal GST; dsDNA, one strand shown
# Procedure, shortened: as §1
# ETV1 = ETV1 (Homo sapiens, UniProt P50549 1-477); conditions: protein: recombinant; tags: N-terminal GST; dsDNA, one strand shown
# Procedure, shortened: as §1
# Sequence of ELF4 (Q99607 whole entry): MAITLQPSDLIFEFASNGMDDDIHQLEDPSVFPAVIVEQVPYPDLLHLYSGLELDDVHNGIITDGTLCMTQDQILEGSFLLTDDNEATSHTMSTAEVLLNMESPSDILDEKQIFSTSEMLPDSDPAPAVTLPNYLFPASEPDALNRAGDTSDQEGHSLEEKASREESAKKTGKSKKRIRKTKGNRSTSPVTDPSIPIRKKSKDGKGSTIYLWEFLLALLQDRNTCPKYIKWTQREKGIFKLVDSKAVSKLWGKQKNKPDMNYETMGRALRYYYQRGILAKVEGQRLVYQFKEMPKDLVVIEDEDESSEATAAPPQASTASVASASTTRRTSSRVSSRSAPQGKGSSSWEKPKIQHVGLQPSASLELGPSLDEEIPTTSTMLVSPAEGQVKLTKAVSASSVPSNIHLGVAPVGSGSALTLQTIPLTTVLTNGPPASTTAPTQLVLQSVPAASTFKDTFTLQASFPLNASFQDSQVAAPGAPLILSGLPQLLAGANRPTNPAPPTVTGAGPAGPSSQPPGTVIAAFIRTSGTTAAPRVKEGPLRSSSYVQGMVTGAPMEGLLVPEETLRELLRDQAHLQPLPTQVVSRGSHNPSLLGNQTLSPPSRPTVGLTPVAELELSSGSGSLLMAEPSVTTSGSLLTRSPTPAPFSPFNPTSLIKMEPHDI
# Sequence of ELF1 (P32519 whole entry): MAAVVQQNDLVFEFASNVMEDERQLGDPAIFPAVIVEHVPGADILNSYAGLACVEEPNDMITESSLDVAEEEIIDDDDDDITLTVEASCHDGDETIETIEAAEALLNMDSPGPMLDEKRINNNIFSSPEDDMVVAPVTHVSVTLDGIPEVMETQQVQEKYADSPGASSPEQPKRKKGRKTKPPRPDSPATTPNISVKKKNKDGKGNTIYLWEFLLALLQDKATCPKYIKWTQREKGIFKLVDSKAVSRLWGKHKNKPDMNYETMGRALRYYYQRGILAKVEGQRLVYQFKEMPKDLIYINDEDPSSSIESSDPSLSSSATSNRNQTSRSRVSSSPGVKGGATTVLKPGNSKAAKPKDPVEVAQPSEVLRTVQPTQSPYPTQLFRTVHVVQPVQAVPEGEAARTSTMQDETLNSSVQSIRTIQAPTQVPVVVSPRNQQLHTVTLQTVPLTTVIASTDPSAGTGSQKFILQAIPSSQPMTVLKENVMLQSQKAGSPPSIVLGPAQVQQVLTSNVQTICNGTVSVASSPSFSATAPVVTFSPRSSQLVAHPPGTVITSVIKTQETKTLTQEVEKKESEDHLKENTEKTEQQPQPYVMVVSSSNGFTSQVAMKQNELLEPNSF
# Sequence of HSF1 (Q00613 whole entry): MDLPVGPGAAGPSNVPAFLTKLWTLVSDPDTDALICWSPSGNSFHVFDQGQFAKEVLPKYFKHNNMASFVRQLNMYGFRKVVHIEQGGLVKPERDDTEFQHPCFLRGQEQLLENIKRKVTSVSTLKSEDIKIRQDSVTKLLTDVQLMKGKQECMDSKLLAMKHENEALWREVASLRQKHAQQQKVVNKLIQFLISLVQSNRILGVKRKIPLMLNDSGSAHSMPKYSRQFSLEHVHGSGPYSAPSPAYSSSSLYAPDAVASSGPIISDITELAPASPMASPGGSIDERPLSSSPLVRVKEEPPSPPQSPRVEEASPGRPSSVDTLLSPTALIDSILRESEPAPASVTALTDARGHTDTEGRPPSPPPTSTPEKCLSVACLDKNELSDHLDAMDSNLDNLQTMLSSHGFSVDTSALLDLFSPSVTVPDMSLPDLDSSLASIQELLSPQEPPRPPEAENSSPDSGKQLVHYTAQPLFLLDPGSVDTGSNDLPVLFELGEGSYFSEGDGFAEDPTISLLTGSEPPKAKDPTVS
# Sequence of SPIB (Q01892 whole entry): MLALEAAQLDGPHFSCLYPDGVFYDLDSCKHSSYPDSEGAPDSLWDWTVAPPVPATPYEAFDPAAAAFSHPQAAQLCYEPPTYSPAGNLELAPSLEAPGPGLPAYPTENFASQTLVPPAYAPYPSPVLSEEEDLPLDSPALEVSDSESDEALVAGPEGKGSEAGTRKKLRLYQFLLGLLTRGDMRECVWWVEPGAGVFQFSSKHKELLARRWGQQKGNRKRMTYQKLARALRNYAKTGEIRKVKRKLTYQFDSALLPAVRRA
# Sequence of ETV5 (P41161 whole entry): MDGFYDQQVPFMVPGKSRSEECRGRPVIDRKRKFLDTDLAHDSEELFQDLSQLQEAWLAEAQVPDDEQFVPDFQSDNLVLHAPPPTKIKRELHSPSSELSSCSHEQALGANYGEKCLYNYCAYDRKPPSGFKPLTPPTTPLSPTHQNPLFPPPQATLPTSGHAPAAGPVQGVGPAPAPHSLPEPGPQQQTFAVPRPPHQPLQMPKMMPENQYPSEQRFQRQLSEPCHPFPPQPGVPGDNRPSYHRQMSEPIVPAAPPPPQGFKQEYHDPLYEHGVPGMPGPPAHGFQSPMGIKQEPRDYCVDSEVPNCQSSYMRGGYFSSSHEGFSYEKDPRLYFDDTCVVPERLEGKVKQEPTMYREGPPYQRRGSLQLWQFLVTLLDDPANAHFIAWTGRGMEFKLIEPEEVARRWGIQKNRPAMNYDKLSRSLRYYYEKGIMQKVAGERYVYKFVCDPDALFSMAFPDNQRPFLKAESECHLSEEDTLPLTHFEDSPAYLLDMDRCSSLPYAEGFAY
# Sequence of CRX (O43186 whole entry): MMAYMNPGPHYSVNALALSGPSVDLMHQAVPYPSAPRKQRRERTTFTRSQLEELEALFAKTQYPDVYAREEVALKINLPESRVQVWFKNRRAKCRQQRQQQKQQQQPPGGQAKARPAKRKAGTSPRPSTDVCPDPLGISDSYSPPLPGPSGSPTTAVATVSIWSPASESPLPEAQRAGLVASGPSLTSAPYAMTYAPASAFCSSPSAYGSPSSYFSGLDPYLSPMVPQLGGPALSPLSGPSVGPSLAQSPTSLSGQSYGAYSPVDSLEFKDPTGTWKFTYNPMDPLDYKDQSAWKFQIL
# Sequence of ETV1 (P50549 whole entry): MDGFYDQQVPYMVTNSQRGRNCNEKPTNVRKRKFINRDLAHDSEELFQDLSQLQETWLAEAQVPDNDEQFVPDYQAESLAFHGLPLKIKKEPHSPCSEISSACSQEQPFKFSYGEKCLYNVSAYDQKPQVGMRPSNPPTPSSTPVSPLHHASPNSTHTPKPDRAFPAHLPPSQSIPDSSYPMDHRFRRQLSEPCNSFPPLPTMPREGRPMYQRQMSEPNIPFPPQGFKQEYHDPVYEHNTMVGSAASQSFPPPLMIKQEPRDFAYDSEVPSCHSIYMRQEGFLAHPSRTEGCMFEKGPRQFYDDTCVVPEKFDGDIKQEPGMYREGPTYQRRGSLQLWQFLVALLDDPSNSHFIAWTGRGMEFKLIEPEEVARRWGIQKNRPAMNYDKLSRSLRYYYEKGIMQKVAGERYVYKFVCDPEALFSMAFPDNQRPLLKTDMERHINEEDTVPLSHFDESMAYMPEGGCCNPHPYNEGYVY
sequence,measurement,setting,value
AAACGC,binding signal,FLI1,"1.24 fold enrichment (6-mer frequency, TF over GST control)"
same,binding signal,ELK1,"1.17 fold enrichment (6-mer frequency, TF over GST control)"
same,binding signal,GABPA,"1.28 fold enrichment (6-mer frequency, TF over GST control)"
same,binding signal,ERG,"1.34 fold enrichment (6-mer frequency, TF over GST control)"
same,binding signal,ELF1,"1.27 fold enrichment (6-mer frequency, TF over GST control)"
same,binding signal,EHF,"1.25 fold enrichment (6-mer frequency, TF over GST control)"
same,binding signal,SPI1,"1.22 fold enrichment (6-mer frequency, TF over GST control)"
same,binding signal,SPIB,"1.22 fold enrichment (6-mer frequency, TF over GST control)"
same,binding signal,ELK3,"1.15 fold enrichment (6-mer frequency, TF over GST control)"
same,binding signal,FEV,"1.21 fold enrichment (6-mer frequency, TF over GST control)"
same,binding signal,ETV5,"1.28 fold enrichment (6-mer frequency, TF over GST control)"
same,binding signal,HSF1,"1.05 fold enrichment (6-mer frequency, TF over GST control)"
same,binding signal,SPIC,"1.29 fold enrichment (6-mer frequency, TF over GST control)"
same,binding signal,ELF4,"1.2 fold enrichment (6-mer frequency, TF over GST control)"
same,binding signal,ELK4,"1.27 fold enrichment (6-mer frequency, TF over GST control)"
same,binding signal,ETV2,"1.38 fold enrichment (6-mer frequency, TF over GST control)"
same,binding signal,ELF3,"1.21 fold enrichment (6-mer frequency, TF over GST control)"
same,binding signal,CRX,"1.04 fold enrichment (6-mer frequency, TF over GST control)"
same,binding signal,ETV1,"1.31 fold enrichment (6-mer frequency, TF over GST control)"
